High-throughput results (PubChem)
Luciferase inh – Photinus pyralis luciferase inhibition; P08659; purified P. pyralis luciferase, luminescence, biochemical; Potency, µM (series often up to 115 µM), actives largely listed as inhibitors; 76,000 compounds, 2.5% hits; AID 1347043; note: nearly all actives have a fitted effect of over 65% in size
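Luminescence read by CCD imager after adding enzyme (10nM final) to wells holding compound, titrated in qHTS. Substrates 10uM each D-luciferin and ATP; buffer 50mM Tris acetate pH 7.5, 10mM Mg acetate, Tween-20, BSA.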
HEK293 tox – kills HEK 293 cells; 94,000 compounds, 6.6% hits; HEK 293 viability, ATP luminescence (CellTiter-Glo), 48-72 h; Potency, µM (doses to about 115 µM), inactives show at the highest dose activity change, negative = cytotoxicity, most hits filed as inhibitors; note: nearly all actives have a fitted effect of over 60% in size
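Pintool-delivered compounds were incubated with HEK 293 cells (250 cells/well) at 37 degree Celsius for 48 or 72 hr. ATP-dependent luminescence (CellTiter-Glo) then reported remaining viable cells.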
NPR1 antag – blocks ANP-stimulated signaling of human Npr1 receptor. P16066. HEK293 hNpr1 GloSensor cGMP, ANP-stimulated luminescence. Potency, µM (doses to about 46.3 µM), for the others: at the top dose activity change, negative = inhibition, usual class: inhibitors. 76,000 compounds, 1.6% hits. AID 1347048; calls by dose curve; note: nearly all actives have a fitted effect of over 60% in size
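Compound pre-incubated 30 min at room temperature on GloSensor-loaded HEK293 cells stably carrying hNpr1 and the pGS-40F cGMP biosensor. Stimulation uses hNppA at 0.1 nM final; luminescence is taken at baseline and 20 min post-agonist.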
NIH3T3 tox – cytotoxic compounds in NIH 3T3 cells; AID 1345082; 94,000 compounds, 4.3% hits; NIH 3T3 viability, CellTiter-Glo ATP luminescence, 48-72 h; Potency, µM (doses to about 96.7 µM), without a hit: at the top dose activity change, negative = cytotoxicity, hits mostly inhibitors; note: nearly all actives have a fitted effect of over 55% in size
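First NIH 3T3 cells are plated at 400 cells/well; next compound is pinned in; then plates incubate 48 or 72 hr at 37 °C; finally CellTiter-Glo is added and luminescence read after 10 min.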
GPT2 inhibitor – inhibitors of human GPT2 alanine aminotransferase. Q8TD30. Recombinant GPT2, coupled pyruvate oxidase/HRP Amplex Red fluorescence. Potency, µM (highest dose often 57.7 µM), without a hit: at the highest dose activity change, negative = inhibition, actives largely listed as inhibitors. 100,000 compounds, 0.25% hits; note: nearly all actives have a fitted effect of over 60% in size
Target sequence (Q8TD30 whole entry, looked up): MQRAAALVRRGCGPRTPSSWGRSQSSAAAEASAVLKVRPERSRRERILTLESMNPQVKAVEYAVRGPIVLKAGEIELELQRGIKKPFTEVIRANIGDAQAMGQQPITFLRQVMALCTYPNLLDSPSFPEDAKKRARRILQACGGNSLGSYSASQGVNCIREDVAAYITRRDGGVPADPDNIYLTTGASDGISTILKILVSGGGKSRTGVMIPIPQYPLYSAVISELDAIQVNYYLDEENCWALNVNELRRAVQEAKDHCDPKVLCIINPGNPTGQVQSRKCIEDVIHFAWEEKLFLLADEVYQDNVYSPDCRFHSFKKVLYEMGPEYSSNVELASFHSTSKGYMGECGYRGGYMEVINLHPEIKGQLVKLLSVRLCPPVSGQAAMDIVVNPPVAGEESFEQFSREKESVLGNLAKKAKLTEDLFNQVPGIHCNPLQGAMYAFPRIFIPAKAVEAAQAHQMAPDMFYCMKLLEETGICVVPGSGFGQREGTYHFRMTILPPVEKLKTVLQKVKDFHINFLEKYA
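Recombinant GPT2 (10ng/uL) with 250uM a-KG and 2mM L-alanine, 30 min at room temperature, in HEPES pH 7.5 buffer. Pyruvate detected by pyruvate oxidase/HRP/Amplex Red fluorescence after 30 min in the dark; AOA (50uM) as positive control.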
Numbers without * were called inactive; i = inactive; ? = inconclusive; · = no result shown; [ ] = remark or other dose. Rows were chosen to be rich in hits. Some 10% of all compounds tested hit in one or more screens of this group. Unless noted, calls come from the whole dose curve; as a rule, active = well fitted curve in the direction sought with a large enough effect; inconclusive = small, poorly fitted or top-dose-only effect, or another doubt; inactive = no such curve, though single readings can be large; an effect the other way counts as inactive or inconclusive. % is set by controls: 0 for no effect and ±100 for the full control effect; potency is the fitted concentration of half-maximal effect.

SMILES | Luciferase inh | HEK293 tox | NPR1 antag | NIH3T3 tox | GPT2 inhibitor
O=C1CN(C(=O)c2cccs2)CC(O)CN1CCc1ccccc1 (stereo not given) | · | -10% | · | ? | ·
Cc1nnc2ccc(N3CCCC(NC(=O)NC4CCCC4)C3)nn12 (stereo not given) | · | -3%[172 µM] | · | -28%[138 µM] | ·
CN1CC(=O)N(c2ccccc2F)Cc2c(NCCc3ccc(Cl)cc3)ncnc21 | i | 45µM* | -15% | 40µM* | -9%
O=C1c2cnc(-c3ccc(CO)cc3)nc2OCCN1Cc1ccc(F)cc1F | ? | 89µM* | -16%[70.6 µM] | ? | -4%[88.5 µM]
COc1cccc(CNC(=O)c2cc(-c3ccc(F)cc3)nc3c2cnn3C)c1 | · | 28µM* | · | ? | i
CN1CCN(c2ccc(-c3nccc4c(=O)cc(N(C)c5ccccc5)oc34)cn2)CC1 | ? | ? | -1%[70.6 µM] | ? | -15%[88.5 µM]
CC(C)c1nc2c(c(-c3ccc(O)cc3)n1)CN(Cc1ccc(F)cc1)CC2 | i | 89µM* | 2% | ? | 3%
O=C(NCC1CCCO1)c1csc(N2CCN(c3ccc(Cl)cc3)CC2)n1 (stereo not given) | i | 35µM* | ? | ? | 3%
Cc1ccc(C(=O)NC2CCN(C(=O)c3ccc(-c4cccs4)cc3)CC2)cc1 | · | ? | · | -37% | 0%
CCOc1ccccc1CN1CCO[C@@H](COC)[C@@H]1c1ccccc1 | · | 40µM* | · | -27% | 0%
Clc1ccc(NCCN2CCCC2)cc1 | · | -24%[230 µM] | · | -4%[174 µM] | 4%[88.5 µM]
O=C(Nc1ccccc1)N1CCC(C(=O)N2CCC(c3nc4ncccc4[nH]3)CC2)CC1 | · | i | · | -12% | i
Cc1cc(-c2ccnc(-c3nnc(C)n3-c3ccccc3)c2)ccn1 | i | 45µM* | 0%[70.6 µM] | 25µM* | 5%[88.5 µM]
COc1ccc(C(=O)N2CCC3(CC2)Cc2ccccc2NC3=O)cc1 | i | 22µM* | -9% | 35µM* | i
CC(C)(C)c1cnc([C@@H]2COCCN2CC2CC2)[nH]1 | i | -3%[230 µM] | 2%[70.6 µM] | -11%[230 µM] | -5%[88.5 µM]
O=C(NCc1cccc(C(F)(F)F)c1)c1ccc2nnc(-c3cc(C(F)(F)F)cc(C(F)(F)F)c3)n2c1 | · | 14µM* | · | 20µM* | -11%
N#Cc1ccc(CN2C[C@@H](CO)[C@H](c3ccccn3)C2)cc1 | i | -8% | 4% | -20% | ?
COc1cccc(CN2CCOC3CCN(Cc4ccc(F)cc4F)CC3C2=O)c1 (stereo not given) | i | ? | -10%[70.6 µM] | ? | -29%[88.5 µM]
CC(C)CC(=O)N1C[C@H](C(N)=O)[C@H]2c3ccccc3N(C)C(=O)[C@]21C | · | ? | · | -21%[46.1 µM] | i
CCCCn1c(=O)c(C(=O)N2CCN(C(=O)c3ccccc3F)CC2)nc2cccnc21 | · | -7% | · | ? | i
CC(C)(C)c1nc(C(=O)NCCc2ccc(Cl)cc2)n2ccccc12 | · | -24% | · | ? | -16%
COc1ccccc1CN[C@H]1Cc2ccc(cc2)Nc2cc(ccc2OC)C[C@H](C(=O)NCc2ccccc2)N(C)C1=O | i | 40µM* | 3% | ? | -28%
COc1cccc(-c2ccnc(-c3nnc(C)n3C3CCCCC3)c2)c1 | i | 71µM* | 0%[70.6 µM] | 89µM* | i
Cc1c(-c2ccccc2F)[nH]c2ccc(CNC(=O)CCC3=NNC(=O)CC3)cc12 | ? | ? | -2% | ? | -1%
Cc1noc(C)c1-c1cc2cc(C(C)C)oc2c(NC(C)C)n1 | i | 89µM* | -2%[70.6 µM] | 79µM* | -6%[88.5 µM]
SMILES | Luciferase inh | HEK293 tox | NPR1 antag | NIH3T3 tox | GPT2 inhibitor
Cc1cnc(C2CC2)n1CCNC(=O)C1CC1 | · | -3% | · | -12% | -7%
CCCNC(=O)[C@@H]1Cc2cn(Cc3cccnc3)c3cccc(c23)[C@H](CC(C)C)N1 | i | ? | -2%[70.6 µM] | 89µM* | 4%[88.5 µM]
O=C(NCC1CCCCC1)C1CCc2nnc(-c3cccc(C(F)(F)F)c3)n21 (stereo not given) | · | -16% | · | -26% | i
O=C1c2cnc(-c3cc4ccccc4o3)nc2OCCN1c1ccccc1 | 0.01µM* | -87%[172 µM] | 0.28µM* | -93%[138 µM] | -4%[88.5 µM]
COc1cccc(-c2cc3c(=O)n(CCNC(=O)c4cc(F)ccc4F)ccn3n2)c1 | 7.1µM* | ? | ? | ? | -14%
CC(C)CN1CC[C@H](c2nc3ccccc3n2C)C1 | 22µM* | ? | 0%[70.6 µM] | -24%[230 µM] | -5%[88.5 µM]
CN(Cc1ccc2nonc2c1)C(=O)C1CCN(C(=O)C2CCCC2)CC1 | i | ? | 0% | 40µM* | i
CCc1cccc2c(C(CC(=O)NCCc3ccc(OC)c(OC)c3)c3cccc(F)c3)c[nH]c12 (stereo not given) | i | 28µM* | -16% | ? | 3%
CC(C)NC(=O)c1cc(-c2ccccc2F)cc2c1OCCN2Cc1cccnc1 | i | 89µM* | -26%[70.6 µM] | 79µM* | 0%[88.5 µM]
COc1ccc(CN2Cc3cc(NC(=O)Cc4ccccc4)ccc3OC(C)C2=O)cc1 (stereo not given) | i | ? | -17% | ? | 1%
Cc1oc(C(O)c2cncnc2)nc1C(=O)Nc1ccc(N2CCOCC2)cc1 (stereo not given) | 18µM* | -12%[172 µM] | -2%[70.6 µM] | ? | i
O=C1CCC2(C(=O)NCc3cc(F)ccc3F)CCCC=C2N1Cc1ccccc1 (stereo not given) | · | ? | · | -24% | i
COc1cccc(OC)c1C(=O)N1C(C(=O)NCC(C)C)COC12CCCC(C)C2 (stereo not given) | i | -24% | 3% | -14% | i
CC(=O)N[C@H]1C[C@@H](Cc2cc(CN(C)c3ccccc3)on2)C1(C)C | i | 79µM* | -14%[70.6 µM] | -22%[174 µM] | -28%[88.5 µM]
CCC(C)Oc1ccc(CNC(=O)c2cn(CCN)nn2)cc1 (stereo not given) | i | 32µM* | 3% | ? | 4%
O=C(c1ccccc1Br)N1CCN(c2cc(-c3cccs3)[nH]n2)CC1 | i | ? | -25% | ? | -8%
CNC(=O)CCn1ncc2cc(OCc3ccccc3-c3cc(F)ccc3C)ccc21 | ? | 63µM* | -27%[70.6 µM] | 79µM* | 4%[88.5 µM]
COCCn1ncc(N2CCCC(CC(=O)NCc3ccc(C)o3)C2)cc1=O (stereo not given) | i | 1% | 1% | -10% | i
CCc1cc(CN(C)C(=O)c2oc3cc(OC)ccc3c2C)on1 | i | ? | 4% | ? | 1%
